# Several values for one entry are separate records, joined by “and”; a condition that tells them apart may be missing. Equal values may be shown once. Records with an inconclusive call do not appear. Where a call stands in place of a potency, no number is given. Activity calls are given as the source filed them. Unless noted, calls come from the whole dose curve; as a rule, active = well fitted curve in the direction sought with a large enough effect; inconclusive = small, poorly fitted or top-dose-only effect, or another doubt; inactive = no such curve, though single readings can be large; an effect the other way counts as inactive or inconclusive.
# Tests used:
# [1] = Validation of Assay for Modulators of Lamin A Splicing (AID 1459; active = well fitted curve in the direction sought with a large enough effect in the signal ratio; the % refers to the signal ratio;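 note: cells exposed to compound for two days before reading; ratio rise marks activators and ratio drop marks inhibitors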)
# Summary of the method: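 Splicing correction read as GFP (500-530 nm) over DsRed2 (575-640 nm) object intensity after 48 h compound exposure of reporter HeLa S3 clones (600 cells/well, 2% FBS medium); ancitabine and cycloheximide titrations, 0.5% DMSO as vehicle.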
# [2] = qHTS Assay for Lipid Storage Modulators (AID 1519; calls by dose curve); details: Drosophila S3 cells, BODIPY lipid droplet/cell ratio, laser cytometry, cells loaded with oleic acid; for activity change, negative = inhibition: at 57.5 µM (top of the series)
# Summary of the method: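 Cells seeded at 5,000 per well were treated with compounds over a concentration series and loaded with oleic acid (400 uM, as added). Lipid droplet fluorescence (488 nm excitation, 500-530 nm channel) was read by laser-scanning cytometry and normalized to 20 uM Triacsin C.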
# [3] = target: ATP-dependent DNA helicase Q1 (Homo sapiens) (UniProt P46063); assay: qHTS Validation Assay for Inhibitors of RecQ-Like Dna Helicase 1 (RECQ1) (AID 2353)
# Sequence of ATP-dependent DNA helicase Q1 (Homo sapiens) (P46063 whole entry, looked up): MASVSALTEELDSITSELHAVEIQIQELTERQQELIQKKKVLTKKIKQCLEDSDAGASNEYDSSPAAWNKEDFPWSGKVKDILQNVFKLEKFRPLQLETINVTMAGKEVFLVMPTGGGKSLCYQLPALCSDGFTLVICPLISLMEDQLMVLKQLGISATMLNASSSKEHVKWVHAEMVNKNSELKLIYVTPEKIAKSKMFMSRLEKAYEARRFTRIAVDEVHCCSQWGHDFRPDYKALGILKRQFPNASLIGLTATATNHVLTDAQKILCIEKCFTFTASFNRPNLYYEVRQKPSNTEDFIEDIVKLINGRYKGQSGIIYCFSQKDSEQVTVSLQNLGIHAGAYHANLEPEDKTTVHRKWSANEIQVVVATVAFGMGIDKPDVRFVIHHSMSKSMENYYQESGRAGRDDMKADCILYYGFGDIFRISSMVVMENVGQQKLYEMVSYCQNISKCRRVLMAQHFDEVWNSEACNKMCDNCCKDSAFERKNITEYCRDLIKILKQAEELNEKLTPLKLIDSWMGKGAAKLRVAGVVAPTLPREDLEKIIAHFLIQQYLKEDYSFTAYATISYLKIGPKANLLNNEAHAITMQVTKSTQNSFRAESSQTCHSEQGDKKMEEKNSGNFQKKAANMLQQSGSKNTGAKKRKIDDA
# Summary of the method: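 50 nM RECQ1T1 preincubated 15 min with compound in Tris pH 8.0 buffer with MgCl2, DTT, Tween-20 and 2.5 ug/ml poly(dI-dC); started with 200 nM TAMRA/BHQ-2 forked duplex and 2 mM ATP. Unwinding read as fluorescence (525/598 nm), two reads 2 h apart.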
# [4] = target: Galactokinase (Homo sapiens) (UniProt P51570); assay: qHTS Validation Assay for Inhibitors of Human Galactokinase (GALK) (AID 493189)
# Sequence of Galactokinase (Homo sapiens) (P51570 whole entry, looked up): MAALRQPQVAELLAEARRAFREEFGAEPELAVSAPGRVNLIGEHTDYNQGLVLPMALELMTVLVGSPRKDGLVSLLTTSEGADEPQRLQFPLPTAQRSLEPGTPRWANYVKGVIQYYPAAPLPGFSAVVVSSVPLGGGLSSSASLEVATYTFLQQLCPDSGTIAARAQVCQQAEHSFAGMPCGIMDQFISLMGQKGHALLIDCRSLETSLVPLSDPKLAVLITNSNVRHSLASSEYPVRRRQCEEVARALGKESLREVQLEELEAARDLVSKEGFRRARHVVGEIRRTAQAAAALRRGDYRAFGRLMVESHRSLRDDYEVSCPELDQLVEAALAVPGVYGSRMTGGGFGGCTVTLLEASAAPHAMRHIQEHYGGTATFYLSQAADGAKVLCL
# Summary of the method: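 Inhibition was measured as remaining ATP, detected by luciferase luminescence after a 1 h room-temperature reaction. Final conditions: 5 nM GALK, 100 uM galactose, 35 uM ATP, pH 8.0 HEPES buffer.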
# [5] = qHTS drug screen for cell cycle checkpoint inhibitors in PARPi-resistant BRCA-mutant ovarian cancer cell lines. (AID 1963452; calls by dose curve; note: potency is the fitted concentration of half-maximal effect); details: PEO1/OlaR viability, CellTiter-Glo luminescence, 96 h; for Z-AUC: stronger effect = lower value
# Summary of the method: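 PEO1, PEO4 and PEO1/OlaR ovarian cancer cells, 600 per well, exposed 96 h at 37C to a dilution series. Viability read by CellTiter-Glo luminescence, normalized to DMSO and empty wells; activity summarized as Z-AUC.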
# [6] = measured here: cell count channel max response
# [7] = measured here: lipid channel max response
smiles,measurement,setting,value
C=CCN1CC[C@@]2(C)c3cc(O)ccc3CC1[C@@H]2C,outcome,[1],inactive
same,"activity change, negative = inhibition",[2],-0.315% (inactive)
same,max response,[2]; [6],26.7%
same,max response,[2]; [7],28.1%
same,outcome,[3],inactive
same,outcome,[4],inactive
CN1CCC23CCCC[C@H]2C1Cc1ccc(O)cc13 (stereo not given in full),outcome,[1],inactive
same,"activity change, negative = inhibition",[2],0.333% (inactive)
same,max response,[2]; [6],15.7%
same,max response,[2]; [7],15.2%
same,outcome,[3],inactive
same,outcome,[4],inactive
COc1ccc2c(c1O)-c1cccc3c1C(C2)N(C)CC3 (stereo not given),outcome,[1],inactive
same,outcome,[3],inactive
same,outcome,[4],inactive
CCCCN1C2CCC1CC(OC(c1ccc(F)cc1)c1ccc(F)cc1)C2 (stereo not given),outcome,[1],inactive
same,outcome,[3],inactive
same,outcome,[4],inactive
CC1Cc2cc3c(cc2C(c2ccc(N)cc2)=NN1)OCO3 (stereo not given),outcome,[1],inactive
same,"activity change, negative = inhibition",[2],1.87% (inactive)
same,max response,[2]; [6],56.1%
same,max response,[2]; [7],60.1%
same,outcome,[3],inactive
same,outcome,[4],inactive
C[C@H]1OC[C@@H](C[N+](C)(C)C)O1,outcome,[1],inactive
same,outcome,[3],inactive
same,outcome,[4],inactive
CCN(CC)C(=O)N[C@@H]1C[C@@H]2c3cccc4[nH]cc(c34)C[C@H]2N(C)C1,outcome,[1],inactive
same,"activity change, negative = inhibition",[2],-3.98% (inactive)
same,max response,[2]; [6],28.2%
same,max response,[2]; [7],24%
same,outcome,[3],inactive
same,outcome,[4],inactive
C#CCN(C)C(C)Cc1ccccc1 (stereo not given),outcome,[1],inactive
same,"activity change, negative = inhibition",[2],2.75% (inactive)
same,max response,[2]; [6],64.3%
same,max response,[2]; [7],65.5%
same,outcome,[3],inactive
same,outcome,[4],inactive
CCCN(CCC)[C@@H]1CCc2c(F)ccc(O)c2C1,outcome,[1],inactive
same,outcome,[3],inactive
same,outcome,[4],inactive
CCCN(CCC)C(=O)Cc1c(-c2ccc(Cl)cc2)nc2c(Cl)cc(Cl)cn12,outcome,[1],inactive
same,"activity change, negative = inhibition",[2],1.58% (inactive)
same,max response,[2]; [6],-21.2%
same,max response,[2]; [7],-20.1%
same,outcome,[3],inactive
same,outcome,[4],inactive
NCC#Cc1ccccc1,outcome,[1],inactive
same,"activity change, negative = inhibition",[2],-4.59% (inactive)
same,max response,[2]; [6],-80.1%
same,max response,[2]; [7],-81.6%
same,outcome,[3],inactive
same,outcome,[4],inactive
CCCN1CCC[C@@H]2Cc3n[nH]cc3C[C@H]21,outcome,[1],inactive
same,"activity change, negative = inhibition",[2],3.49% (inactive)
same,max response,[2]; [6],9.58%
same,max response,[2]; [7],14.1%
same,outcome,[3],inactive
same,outcome,[4],inactive
C/C1=C/C[C@@H](/C(C)=C/c2csc(C)n2)OC(=O)C[C@H](O)C(C)(C)C(=O)[C@H](C)[C@@H](O)[C@@H](C)CCC1,Potency,[5],19.5 nM (active)
same,Z-AUC,[5]; measured here: PEO1 parental Z-AUC,-2.71
same,Z-AUC,[5]; measured here: PEO4 Z-AUC,-2.82
C[C@]12CC[C@H]3[C@@H](CCC4C[C@H](O)CC[C@@]43C)[C@@H]1CC[C@@H]2O (stereo not given in full),outcome,[1],inactive
same,outcome,[3],inactive
same,outcome,[4],inactive
CC(C)(O)C1C2OC(=O)C1[C@]1(O)C[C@H]3O[C@]34C(=O)O[C@H]2[C@]14C (stereo not given in full) (tested in a mixture with another compound),outcome,[1],inactive
same,outcome,[3],inactive
same,outcome,[4],inactive
CC12CCC3C(CCC4=C(O)C(=O)CCC43C)C1CCC2=O (stereo not given),outcome,[1],inactive
same,outcome,[3],inactive
same,outcome,[4],inactive
CCCN1CCCC(c2cccc(O)c2)C1 (stereo not given),outcome,[1],inactive
same,outcome,[3],inactive
same,outcome,[4],inactive
Oc1ccc2c3c1O[C@H]1[C@@H](O)CC[C@@]4(O)C(C2)N(CC2CCC2)CCC314 (stereo not given in full),outcome,[1],inactive
same,outcome,[3],inactive
same,outcome,[4],inactive
COC(=O)C(N)CCCN=C(N)N[N+](=O)[O-] (stereo not given),outcome,[1],inactive
same,outcome,[3],inactive
same,outcome,[4],inactive
CCNC(=O)[C@H]1O[C@@H](n2cnc3c(N)ncnc32)[C@H](O)[C@H]1O,outcome,[1],inactive
same,outcome,[3],inactive
same,outcome,[4],inactive
COc1cc(C=C(C#N)C#N)cc(O)c1O,outcome,[1],inactive
same,"activity change, negative = inhibition",[2],-2.14% (inactive)
same,max response,[2]; [6],23.5%
same,max response,[2]; [7],22.3%
same,outcome,[3],inactive
same,outcome,[4],inactive
CC[C@@H](CO)NC(=O)[C@H]1C=C2c3cccc4c3c(cn4C)C[C@H]2N(C)C1,outcome,[1],inactive
same,"activity change, negative = inhibition",[2],2.02% (inactive)
same,max response,[2]; [6],18.8%
same,max response,[2]; [7],22.3%
same,outcome,[3],inactive
same,outcome,[4],inactive
CN1C[C@@H](CS(=O)(=O)N(C)C)C[C@@H]2c3cccc4c3c(cn4C)C[C@H]21,outcome,[1],inactive
same,outcome,[3],inactive
same,outcome,[4],inactive
C[N+]1(C)C2CC(OC(=O)C(CO)c3ccccc3)CC1C1OC12 (stereo not given),outcome,[1],inactive
same,"activity change, negative = inhibition",[2],0.686% (inactive) and -2.43% (inactive)
same,max response,[2]; [6],53.9% and -15.4%
same,max response,[2]; [7],52.9% and -17%
same,outcome,[3],inactive
same,outcome,[4],inactive
CCCC[N+]1(C)C2CC(OC(=O)C(CO)c3ccccc3)CC1C1OC12 (stereo not given),outcome,[1],inactive
same,"activity change, negative = inhibition",[2],-1.49% (inactive)
same,max response,[2]; [6],13.3%
same,max response,[2]; [7],13.7%
same,outcome,[3],inactive
same,outcome,[4],inactive
Nc1ncnc2c1ncn2[C@@H]1O[C@H](COP(=O)(O)CP(=O)(O)OP(=O)(O)O)[C@H](O)[C@H]1O,outcome,[1],inactive
same,outcome,[3],inactive
same,outcome,[4],inactive
C[C@H]1C2Cc3ccc(O)cc3[C@]1(C)CCN2CC1CC1,outcome,[1],inactive
same,outcome,[3],inactive
same,outcome,[4],inactive
COc1cc(C[C@@H](C)N)c(OC)cc1I,outcome,[1],inactive
same,outcome,[3],inactive
same,outcome,[4],inactive
COc1ccc2c3c1O[C@H]1C(=O)CC[C@@]4(O)C(C2)N(CC2CC2)CCC314 (stereo not given in full),outcome,[1],inactive
same,outcome,[3],inactive
same,outcome,[4],inactive
CCC(CO)NC(=O)[C@@H]1C=C2c3cccc4[nH]cc(c34)C[C@H]2N(C)C1 (stereo not given in full),outcome,[1],inactive
same,"activity change, negative = inhibition",[2],0.713% (inactive)
same,max response,[2]; [6],-10.2%
same,max response,[2]; [7],-11.2%
same,outcome,[3],inactive
same,outcome,[4],inactive
CCN1C[C@]2(C)CC[C@H](O)[C@@]34[C@@H]5C[C@@H]6[C@@H](OC)C[C@@](O)(C5[C@H]6O)[C@@H](C[C@@H]23)[C@@H]14,outcome,[1],inactive
same,"activity change, negative = inhibition",[2],1.56% (inactive)
same,max response,[2]; [6],-17.1%
same,max response,[2]; [7],-16.8%
same,outcome,[3],inactive
same,outcome,[4],inactive

# — PubChem BioAssay (NCATS)
